The values below come from PubChem BioAssay AID434970 (Sanford-Burnham Center for Chemical Genomics, 2010).

In all, about 11,000 compounds went through this assay and about 310 (2.8%) were called active. Rule as the data show it: active = activity change below about -85%; inactive = the rest. Shown is part of a subset that was picked to be rich in actives.

The assay relates to intestinal alkaline phosphatase [Mus musculus]. Nature of the assay: activators of mouse IAP, confirmation, biochemical, luminescence, single concentration (AID 434970). The settings on record: purified mouse IAP, CDP-Star luminescence, 30 min, at 10 µM; activation factor: measured here: IAP activation factor, stronger effect = higher value; activity change, negative = activation: stronger effect = lower value.
As for `CCOc1ccc(CC(=O)OCN2C(=O)c3ccccc3C2=O)cc1`, the activation factor was 0.926 and the activity change, negative = activation is 7.35% (inactive).

For `CCN(CC)S(=O)(=O)c1ccc(NC(=O)Nc2cccc(C(F)(F)F)c2)cc1`, the activation factor was determined as 2.03 and the activity change, negative = activation is -103% (active).

`CCC(NC(=O)Nc1cc(OC)c(OC)c(OC)c1)(C(F)(F)F)C(F)(F)F`: the activation factor is 1.8 and the activity change, negative = activation is -80.2% (inactive).

`COc1ccc(C2/C=C\CN(C(=O)c3ccccc3)CC(=O)N2Cc2cccc(F)c2)cc1` (centres undefined): the activation factor was determined as 1.01 and the activity change, negative = activation is -1.35% (inactive).

For the molecule `COc1ccc(N=NC2=C(O)CC(C)(C)CC2=O)c(OC)c1`, the activation factor was 0.743 and the activity change, negative = activation was 25.7% (inactive).

For the molecule `CC(C)OC(=O)CSc1nc2cccnc2n1C1CCCCC1`, the activation factor was 0.982 and the activity change, negative = activation is 1.75% (inactive).

On to `CCOC(=O)c1ccc(NC(=O)Nc2ccc3c(c2)OCCO3)cc1`, for which the activation factor is 2.06 and the activity change, negative = activation was -106% (active).

For the molecule `CCCc1c(NC(=O)Nc2ccc(F)cc2)cnn1-c1ccc(Cl)cc1`, the activation factor stood at 2.42 and the activity change, negative = activation is -142% (active).

With `Cc1ccc(SCc2nc3ccccc3n2CC(=O)Nc2ccc(Cl)cc2)cc1`, the activation factor came out at 1.85 and the activity change, negative = activation is -85.5% (active).

Regarding `C=CCn1c(Br)nc2c1c(=O)[nH]c(=O)n2C`, the activation factor was 0.97 and the activity change, negative = activation was 2.95% (inactive).

In the case of `S=C(NCCC(c1ccccc1)c1ccccc1)Nc1cccc(Cl)c1`, the activation factor was 3.74 and the activity change, negative = activation is -274% (active).

Regarding `COc1ccc2[nH]c3c(c2c1)CCN1C(=O)C(CC(=O)NCCCN(C)C)C[C@H](C(=O)N(C(C)C)C(C)C)[C@@]31C` (some centres undefined), the activation factor amounted to 1.14 and the activity change, negative = activation is -13.9% (inactive).

Take `Cn1c(=O)cc(SCC(=O)Nc2cccnc2)c2ccccc21`: the activation factor is 0.952 and the activity change, negative = activation was 4.8% (inactive).

For the molecule `O=C1OCCN1C(=O)[C@H]1[C@H](c2ccccc2)C(c2cccc(Cl)c2)=NN1c1ccccc1`, the activation factor came out at 1.01 and the activity change, negative = activation is -1.05% (inactive).

On to `CCOC(=O)C1=CN(Cc2cccc(F)c2)S(=O)(=O)N(CC)C1c1ccc(F)c(Cl)c1` (centres undefined), for which the activation factor was found to be 1.1 and the activity change, negative = activation was -9.9% (inactive).

`COC(=O)c1ccc(NC(=O)Nc2cccc(F)c2)cc1`: the activation factor amounted to 1.97 and the activity change, negative = activation is -97.4% (active).

Consider `CCC(NC(=S)NCc1ccc(F)cc1)c1ccc(C(C)C)cc1` (centres undefined), for which the activation factor is 1.39 and the activity change, negative = activation was -38.5% (inactive).

`Cc1c(Cl)cccc1NC(=O)CCN1CCCCCC1`: the activation factor came to 0.984 and the activity change, negative = activation was 1.6% (inactive).

In the case of `COc1ccc(CCNC(=O)c2cc(-c3cc(Cl)cc(Cl)c3)oc2C)cc1`, the activation factor came to 2.07 and the activity change, negative = activation is -107% (active).

Take `COC(=O)c1ccc(CNC(=O)Cn2cnc3c(NCc4ccccc4)ncnc32)cc1`: the activation factor stood at 0.989 and the activity change, negative = activation was 1.05% (inactive).

Take `COc1ccc(OC)c(S(=O)(=O)N2CCC(C(=O)Nc3cccc(C(F)(F)F)c3)CC2)c1`: the activation factor was found to be 1.61 and the activity change, negative = activation was -60.9% (inactive).

In the case of `CCN(CC)CCNC(=O)C1c2ccccc2C(=O)N(CCOC)C1c1ccc(F)cc1` (centres undefined), the activation factor stood at 0.972 and the activity change, negative = activation was 2.85% (inactive).

On to `CCOC(=O)N1CCN(S(=O)(=O)c2ccc3c(c2)SCC(=O)N3)CC1`, for which the activation factor amounted to 1.06 and the activity change, negative = activation is -6.25% (inactive).

Take `COc1cc(-c2noc(CCC(N)=O)n2)cc(OC)c1OC`: the activation factor came out at 0.884 and the activity change, negative = activation is 11.6% (inactive).

As for `COc1ccc2c(c1OC)C(=O)N(c1ccc(C)c(C)c1)C2=O`, the activation factor turned out to be 0.976 and the activity change, negative = activation was 2.45% (inactive).

Turning to `Fc1ccc(CNC(=S)Nc2cccc(C(F)(F)F)c2)cc1`, the activation factor is 1.28 and the activity change, negative = activation is -27.5% (inactive).

Take `O=C(Nc1cccc(F)c1)N1CCN(C/C=C/c2ccccc2)CC1`: the activation factor amounted to 0.988 and the activity change, negative = activation was 1.15% (inactive).

For the molecule `CSc1cccc(NC(=O)Nc2nc3c(C)cccc3s2)c1`, the activation factor is 1.45 and the activity change, negative = activation is -45% (inactive).

Turning to `CN(Cc1ccccc1)C(=O)Cn1cccc1C(=O)c1ccccc1`, the activation factor worked out at 1.13 and the activity change, negative = activation is -13.4% (inactive).

With `CC(=O)c1cccc(NC(=O)NC2CC3CCCC(C2)N3CC(C)C)c1` (centres undefined), the activation factor came out at 1.22 and the activity change, negative = activation was -21.6% (inactive).

Regarding `CCC1CCCCN1CCCNC(=O)c1ccc2c(=O)n(Cc3ccc(OC)cc3)c(=O)[nH]c2c1` (centres undefined), the activation factor was 0.925 and the activity change, negative = activation is 7.5% (inactive).

Regarding `CCC(C(=O)NCCC(C)C)n1ccc2cc(S(=O)(=O)N3CCCCC3)ccc21` (centres undefined), the activation factor was 2.59 and the activity change, negative = activation is -159% (active).

As to `Cc1cccc(NC(=O)Nc2ccc3c(c2)CCC3)c1`, the activation factor was determined as 1.41 and the activity change, negative = activation is -41.4% (inactive).

As to `Cc1ccc(CNC(=O)COC(=O)c2c(C)noc2C)cc1`, the activation factor was 0.891 and the activity change, negative = activation was 10.9% (inactive).

`CC1(C)CC(=O)C2=C(C1)NC(=O)CC2C(=O)NCc1ccc(F)cc1` (centres undefined): the activation factor was determined as 1.3 and the activity change, negative = activation is -29.9% (inactive).

`S=C(Nc1ccc(Oc2ccccc2)cc1)NC1CCCC1`: the activation factor was determined as 1.5 and the activity change, negative = activation was -49.8% (inactive).

In the case of `C#CCOCCOCCOCCNc1nc(N2CCN(C(=O)CCCCCCCCCCNC(=O)[C@@H](CCSC)n3cc(CCO)nn3)CC2)nc(N2CCN(C(=O)CCCCCCCCCCNC(=O)[C@H](CCCN=C(N)N)n3cc(C[C@@H](C)CC)nn3)CC2)n1`, the activation factor was determined as 8.61 and the activity change, negative = activation was -761% (active).
